{"source": "PubChem BioAssay AID1825", "about": "(The Scripps Research Institute Molecular Screening Center, 2009)", "note": "Among all 290,000 compounds or so, about 2,300 (0.79%) were called active. No stated cut-off is given here; in the data, active means inhibition above about 22%; inactive means the rest. This excerpt belongs to a sample that is enriched for actives.", "data": [{"test": "IEC-6 cell viability reduction – luminescence, cytotoxicity control for KLF5 inhibitor project, primary screen (AID 1825);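 further: 0% = plate median of test compound wells and 100% = cytotoxic reference compound wells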", "conditions": "IEC-6 cytotoxicity, at 5 µM, stronger effect = higher value", "values": [{"smiles": "CSc1ncccc1C(=O)Nc1ccc(C)cn1", "inhibition": "4.3% (inactive)"}, {"smiles": "COCCN1C(=O)C(=O)/C(=C(/O)c2ccc(S(=O)(=O)N3CCOCC3)cc2)C1c1ccc(OC)c(OC)c1", "note": "(stereo not given)", "inhibition": "5.3% (inactive)"}, {"smiles": "COc1ccccc1CNC(=O)C1CCN(S(=O)(=O)c2ccc3c(c2)CC(C)N3C(=O)C2CC2)CC1", "note": "(stereo not given)", "inhibition": "3.9% (inactive)"}, {"smiles": "Cc1ccc(C)c(NC(=O)C2Cc3ccccc3CN2C(=O)OCc2ccccc2)c1", "note": "(stereo not given)", "inhibition": "-6.3% (inactive)"}, {"smiles": "COc1ccc(C2=NOC(C(=O)NCc3ccco3)C2)cc1OC", "note": "(stereo not given)", "inhibition": "43.3% (active)"}, {"smiles": "O=C(CSc1ncn[nH]1)N/N=C/c1ccc(F)cc1", "inhibition": "2.8% (inactive)"}, {"smiles": "CCOC(=O)CNc1nc(Cl)nc(Nc2ccc(OC)cc2OC)n1", "inhibition": "6.5% (inactive)"}, {"smiles": "O=C1c2ccccc2C(=O)N1c1cccc2ccccc12", "inhibition": "-0.4% (inactive)"}, {"smiles": "Cc1[nH]c2ccc(C(=O)N3CCN(C)CC3)cc2c1C", "inhibition": "0.4% (inactive)"}, {"smiles": "O=C(CNC(=O)c1ccc(Br)o1)Nc1ccccc1", "inhibition": "-1.9% (inactive)"}, {"smiles": "CN1C2CCC1CC(NC(=O)c1ccc([N+](=O)[O-])cc1)C2", "note": "(stereo not given)", "inhibition": "5% (inactive)"}, {"smiles": "COc1ccc(-c2ccc(CCC(=O)O)n2NC(=O)c2ccc(C(C)(C)C)cc2)cc1", "inhibition": "-6.8% (inactive)"}, {"smiles": "Cc1cc(C(=O)CCl)c(C)n1CC1COc2ccccc2O1", "note": "(stereo not given)", "inhibition": "-0.4% (inactive)"}, {"smiles": "Cc1cccc2sc(N(CCCN(C)C)C(=O)CCS(=O)(=O)c3ccccc3)nc12", "inhibition": "11.3% (inactive)"}, {"smiles": "COCCOC(=O)c1[nH]c2c(c1C)C(=O)CC(c1ccc(OC)cc1)C2", "note": "(stereo not given)", "inhibition": "2.6% (inactive)"}, {"smiles": "CSc1nnc(NC(=O)c2nc(S(=O)(=O)Cc3ccc(C)cc3)ncc2Cl)s1", "inhibition": "55% (active)"}, {"smiles": "COc1ccc(CCNS(=O)(=O)c2cn(C)nc2C)cc1", "inhibition": "3% (inactive)"}, {"smiles": "COc1cccc(CNC(=O)CCC2CCCN(C(=O)c3ccc(F)c(Cl)c3)C2)c1", "note": "(stereo not given)", "inhibition": "1.1% (inactive)"}, {"smiles": "COc1ccc(Nc2cc(C)nc(-n3nc(C)cc3C)n2)cc1", "inhibition": "84.8% (active)"}, {"smiles": "Cn1nccc1C(=O)NC1CCCc2c1cnn2-c1ccc(F)cc1F", "note": "(stereo not given)", "inhibition": "31% (active)"}, {"smiles": "CCN(C(=O)C1CCCN(c2nc(-c3ccc(OC)cc3)no2)C1)c1ccc(OC)cc1", "note": "(stereo not given)", "inhibition": "-1.6% (inactive)"}, {"smiles": "Nc1nonc1-n1nnc(C(=O)N/N=C\\c2ccncc2)c1CN1CCCCC1", "inhibition": "-0.8% (inactive)"}, {"smiles": "COc1cc(OC)cc(C(=O)N[C@H](C(=O)Nc2nc3ccccc3[nH]2)C(C)C)c1", "inhibition": "18.7% (inactive)"}, {"smiles": "Cc1ccc(N/C=C/C(=O)c2ccccc2)cc1C", "inhibition": "0.5% (inactive)"}, {"smiles": "CCCc1nc(NCc2ccc3c(c2)OCO3)c2nnn(Cc3ccccc3Cl)c2n1", "inhibition": "0.3% (inactive)"}, {"smiles": "Cc1nc2ccccc2n1CC(O)c1ccccc1", "note": "(stereo not given)", "inhibition": "0% (inactive)"}, {"smiles": "O=C(Nc1nnc(S(=O)(=O)N2CCOCC2)s1)c1cccc(Br)c1", "inhibition": "0.3% (inactive)"}, {"smiles": "Cc1nn(C(C)C(=O)NCCC2=CCCCC2)c(=O)c2nn(-c3ccccc3)c(C)c12", "note": "(stereo not given)", "inhibition": "-2.9% (inactive)"}, {"smiles": "COc1ccccc1Oc1ccc(N2CC(C(=O)OCC(=O)c3ccc(F)cc3)CC2=O)cc1", "note": "(stereo not given)", "inhibition": "-7.2% (inactive)"}, {"smiles": "CC1CN(C(=S)Nc2ccccc2F)CC(C)O1", "note": "(stereo not given)", "inhibition": "1.8% (inactive)"}, {"smiles": "CCC1=Nc2cc(C(=O)NCCN3CCCC3)ccc2Sc2ccc(C)cc21", "inhibition": "2.7% (inactive)"}, {"smiles": "Clc1ccc(N/N=C/c2cccs2)nn1", "inhibition": "-1.4% (inactive)"}, {"smiles": "O=C(c1cc2ccccc2s1)N1CCN(c2ccccn2)CC1", "inhibition": "3.8% (inactive)"}, {"smiles": "CCSc1nnc(NC(=O)c2ccc(C)cc2)s1", "inhibition": "2.1% (inactive)"}, {"smiles": "CCOc1cccc(-n2nnnc2-c2ccc(OC)cc2)c1", "inhibition": "58.4% (active)"}, {"smiles": "Cc1ccc(NC(=O)CN(C)C(=O)c2ccc(Br)o2)cc1", "inhibition": "-4.8% (inactive)"}, {"smiles": "COc1ccc(CNS(=O)(=O)c2cc(-c3cc(C)no3)ccc2C(C)C)cc1", "inhibition": "77.6% (active)"}, {"smiles": "O=C(CNC(=O)c1cccs1)N/N=C/c1cccc(Br)c1", "inhibition": "-5.3% (inactive)"}, {"smiles": "Cn1c(=O)[nH]c(=O)c2c1nc(N1CCN(C(c3ccccc3)c3ccccc3)CC1)n2CCO", "inhibition": "-7.4% (inactive)"}, {"smiles": "Cc1ccccc1N1CC(C(=O)Nc2nnc(SCCC3OCCO3)s2)CC1=O", "note": "(stereo not given)", "inhibition": "-3.4% (inactive)"}, {"smiles": "CCc1nn(CCCC(=O)Nc2ccc(C)c(C)c2)c(=O)c2cc3occc3n12", "inhibition": "-1.7% (inactive)"}, {"smiles": "Cc1ccc2cc(C)c(N3CCN(c4ccc(F)cc4)CC3)nc2c1", "inhibition": "-5.5% (inactive)"}, {"smiles": "COc1cc(OC)c(OC)cc1/C=N/Nc1ncnc2c1[nH]c1ccc(C)cc12", "inhibition": "-4.4% (inactive)"}, {"smiles": "O=C(OCc1ccc(-c2ccccc2)cc1)c1cccc(O)c1", "inhibition": "-3.8% (inactive)"}, {"smiles": "COc1ccc(C2CC(=O)Nc3cc(C)c(C)cc32)c(OC)c1OC", "note": "(stereo not given)", "inhibition": "1.9% (inactive)"}, {"smiles": "Cc1cccc(C(=O)NCCCN(C)CCCNC(=O)c2cccc(C)c2)c1", "inhibition": "-0.9% (inactive)"}, {"smiles": "Cn1cccc1/C=N/NC(=O)CNc1cccc2ccccc12", "inhibition": "47.6% (active)"}, {"smiles": "COc1ccc(N2C(=O)C(Cc3ccccc3)NC2=S)cc1", "note": "(stereo not given)", "inhibition": "3.8% (inactive)"}, {"smiles": "Cc1ccc(Oc2nc(-c3ccccn3)nc3ccccc23)cc1", "inhibition": "8.9% (inactive)"}, {"smiles": "COc1ccc(C2=Nc3cc(C)ccc3OC2)cc1", "inhibition": "-0.6% (inactive)"}, {"smiles": "CC(C)NC(=S)N1CCN(C(c2ccccc2)c2ccccc2)CC1", "inhibition": "-1.6% (inactive)"}, {"smiles": "Cc1cc(C)n2nc(CNS(=O)(=O)c3c(F)c(F)c(F)c(F)c3F)nc2n1", "inhibition": "31.5% (active)"}, {"smiles": "COc1cccc2sc(N(CCCN(C)C)C(=O)CCS(=O)(=O)c3ccccc3)nc12", "inhibition": "50% (active)"}, {"smiles": "CCOc1ccc(S(=O)(=O)Nc2ccc(OC)nc2)cc1", "inhibition": "6.1% (inactive)"}, {"smiles": "Cc1ccc(Oc2ccc3c(c2)C(=O)N(c2cccc4cccnc24)C3=O)cc1", "inhibition": "25.8% (active)"}, {"smiles": "COC(=O)c1c(NC(C)=O)sc(C(=O)Nc2ccccc2OC)c1C", "inhibition": "-1.2% (inactive)"}, {"smiles": "CN1C(=O)c2ccc(C(=O)Nc3ccc(Br)cn3)cc2C1=O", "inhibition": "5.5% (inactive)"}, {"smiles": "Cc1cccc(NS(=O)(=O)c2ccc(-c3cnc(C4CC4)o3)cc2)c1", "inhibition": "77.2% (active)"}, {"smiles": "CC(C)=CCN1CCN(Cc2cc3ccccc3[nH]2)CC1CCO", "note": "(stereo not given)", "inhibition": "1.5% (inactive)"}, {"smiles": "COC(=O)c1ccc(NC(=O)CSc2nncn2-c2cccnc2)cc1", "inhibition": "0.4% (inactive)"}, {"smiles": "Cc1ccccc1NC(=O)c1ccccc1NS(=O)(=O)c1cccc2cccnc12", "inhibition": "-2.7% (inactive)"}, {"smiles": "COc1ccc(NC(=O)c2cc(-c3ccc(C)cc3)on2)cc1", "inhibition": "2.3% (inactive)"}, {"smiles": "CC(=O)NCCc1ccc(S(=O)(=O)Nc2ccc(C)c(S(=O)(=O)N3CCOCC3)c2)cc1", "inhibition": "2.5% (inactive)"}, {"smiles": "c1ccc(-n2nnnc2-c2cccnc2)cc1", "inhibition": "4.3% (inactive)"}, {"smiles": "CCOc1c(Nc2cccc(Cl)c2)c(=O)c1=O", "inhibition": "23.4% (active)"}, {"smiles": "CCn1c(C)nc2c1C(=O)c1ccccc1C2=O", "inhibition": "22.2% (active)"}, {"smiles": "O=C(NCCc1nnc2ccc(SCC(=O)N3CCOCC3)nn12)c1ccccc1", "inhibition": "-3.4% (inactive)"}, {"smiles": "Cc1ccc(OCCOc2cccc(/C=N/NC(N)=O)c2)cc1", "inhibition": "3.9% (inactive)"}, {"smiles": "CCn1ccnc1CN(C)C(=O)c1cc(COc2ccc(-n3cncn3)cc2)on1", "inhibition": "-7.1% (inactive)"}, {"smiles": "CC(=O)NCCNC(=O)c1cc(-c2cccc3ccccc23)nc2ccccc12", "inhibition": "4.3% (inactive)"}, {"smiles": "CCSc1ncc(Cl)c(C(=O)Nc2cc(C)ccc2C)n1", "inhibition": "5.4% (inactive)"}, {"smiles": "Cc1cc(C(=O)OCC(=O)NCc2ccco2)c(C)n1-c1ccccc1", "inhibition": "33.2% (active)"}, {"smiles": "O=C(CN1CCCCCC1)Nc1ccc(Cl)cc1F", "inhibition": "8.4% (inactive)"}, {"smiles": "COc1ccc2oc(=O)cc(-c3cc4ccccc4o3)c2c1", "inhibition": "2.8% (inactive)"}, {"smiles": "CCC(=O)Nc1ccc(C(=O)NNC(=O)c2ccc(Cl)cc2)cc1", "inhibition": "2.4% (inactive)"}, {"smiles": "CN(C(=O)CN1C(=O)S/C(=C\\c2ccccc2F)C1=O)C1CCS(=O)(=O)C1", "note": "(stereo not given)", "inhibition": "-4.8% (inactive)"}, {"smiles": "CC(=O)N(c1ccc2oc(=O)sc2c1)S(=O)(=O)c1ccc(C)cc1", "inhibition": "-2.8% (inactive)"}, {"smiles": "Cc1nn(CCCC(=O)NCc2ccccc2Cl)c(=O)c2nccn12", "inhibition": "-5.6% (inactive)"}, {"smiles": "CCOn1c(SC(C)C)nc2ccccc2c1=O", "inhibition": "-3.8% (inactive)"}, {"smiles": "COc1cc2c(cc1OC)CN(C(=O)c1ccc(S(=O)(=O)N3CCCCCC3)cc1)CC2", "inhibition": "0.2% (inactive)"}, {"smiles": "O=C(c1ccccc1F)N(Cc1ccccc1)Cc1ccccc1", "inhibition": "-1.4% (inactive)"}, {"smiles": "COc1ccc(C)cc1Nc1nc(C)nc2c1oc1ccccc12", "inhibition": "34.1% (active)"}, {"smiles": "NC(=O)Cn1cc(/C=N\\NS(=O)(=O)c2ccccc2)c2ccccc21", "inhibition": "1.4% (inactive)"}, {"smiles": "CC1C(=O)Nc2ccc(S(=O)(=O)N3CCN(c4ccccc4F)CC3)cc2NC1=O", "note": "(stereo not given)", "inhibition": "1.5% (inactive)"}, {"smiles": "CC(C)(C)Nc1nc(-c2ccccn2)nc2ccccc12", "inhibition": "91.3% (active)"}, {"smiles": "COC(=O)CSc1nnc(NC(=O)CCc2ccccc2)s1", "inhibition": "8.2% (inactive)"}, {"smiles": "O=C(Nc1nc2ccc([N+](=O)[O-])cc2s1)c1ccc(S(=O)(=O)N2CCCc3ccccc32)cc1", "inhibition": "2.9% (inactive)"}, {"smiles": "N#CC(C(=O)c1ccc(S(=O)(=O)N2CCCCCC2)cc1)c1nc2ccccc2[nH]1", "note": "(stereo not given)", "inhibition": "3% (inactive)"}, {"smiles": "C/C(=N\\NC(=O)c1ccccc1F)c1ccccn1", "inhibition": "29.2% (active)"}, {"smiles": "COc1ccccc1Nc1ncnc2c1oc1ccccc12", "inhibition": "-0.2% (inactive)"}, {"smiles": "CCCOn1c(-n2nc(C)cc2C)nc2ccccc2c1=O", "inhibition": "54.7% (active)"}, {"smiles": "COc1ccc(NC(=O)c2cccc(Cl)c2)c[n+]1[O-]", "inhibition": "2.7% (inactive)"}, {"smiles": "Cc1cccc(N(C(=O)Cn2nnc(-c3ccc(C)o3)n2)C(C(=O)NC2CCCC2)c2ccncc2)c1", "note": "(stereo not given)", "inhibition": "-3.9% (inactive)"}, {"smiles": "CCOC(=O)CSC1=C(C#N)C(c2sccc2C)CC(=O)N1", "note": "(stereo not given)", "inhibition": "81.1% (active)"}, {"smiles": "O=C(O)CN1CCN(C(c2ccccc2)c2ccccc2)CC1", "inhibition": "-7.1% (inactive)"}]}]}
